Assay outcomes as filed in PubChem.
Compounds with a hit are over-represented: about 2.1% of the library has one in this group of screens.
Gli-Sufu antag: Gli-Sufu pathway antagonism. Sufu-KO-LIGHT fibroblasts, Gli luciferase reporter luminescence. inhibition, % at 5 µM. 0.74% of 340,000 active;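 active = inhibition above about 55%, limit read from the data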;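 also: 0% = DMSO-treated cells and 100% = wells with medium but no cells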
Env fusion inh: blocks HIV Env-driven cell-cell fusion; HeLa-JRFL Env/CEM21 cell fusion, luciferase; inhibition, % at 12.3 µM; 1.1% of 360,000 active; AID 651610;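 active = mean replicate inhibition score of at least 50 and every replicate individually at or above 50; inconclusive = only one of the two criteria met; inactive = mean below 50 and not all replicates reaching 50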;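 also: 0% = plate neutral controls and 100% = maraviroc near 300 nM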
aDG glyco up: increases alpha dystroglycan glycosylation; Pro5-aDG cells, alpha-DG glycosylation AlphaScreen (IIH6); 0% Pro5, 100% B10-LARGE cell signal; activation, % at 10 µM; 0.22% of 360,000 active;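 active = activation of at least 8% versus controls, or a plate z-score of at least 8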;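 also: Pro5 are CHO cells carrying HIG-tagged alpha-DG that lacks glycosylation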
NR2F2 inh: blocks human COUP-TFII nuclear receptor | HEK293T NGFI-A luciferase reporter, luminescence | inhibition, % at 8.6 µM | 0.7% of 370,000 active | AID 686940;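 active = inhibition above a per-plate cutoff, mean inhibition of test wells between control levels plus 3 SD, cut at about 38% in these data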;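 also: cells cotransfected with COUP-TFII expression vector driving the NGFI-A reporter; 0% = median of COUP-TF2 test wells and 100% = reporter-only cells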
Target sequence (P24468 whole entry, looked up): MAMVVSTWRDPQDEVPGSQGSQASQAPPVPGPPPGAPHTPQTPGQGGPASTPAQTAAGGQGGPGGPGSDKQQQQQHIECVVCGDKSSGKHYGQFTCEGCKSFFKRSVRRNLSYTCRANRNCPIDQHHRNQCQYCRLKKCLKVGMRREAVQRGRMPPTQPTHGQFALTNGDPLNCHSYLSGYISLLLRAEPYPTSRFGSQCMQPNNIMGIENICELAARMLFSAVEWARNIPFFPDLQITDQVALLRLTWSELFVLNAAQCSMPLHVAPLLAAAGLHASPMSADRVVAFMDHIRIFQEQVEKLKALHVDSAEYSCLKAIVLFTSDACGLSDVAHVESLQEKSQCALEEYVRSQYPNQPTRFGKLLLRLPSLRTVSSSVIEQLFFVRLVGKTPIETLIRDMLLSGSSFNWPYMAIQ
GalR3 antagonist: human GalR3 antagonism. O60755. HEK293 GalR3-CNG cAMP membrane potential fluorescence; galR3 body fused to GalR1 C-terminus. inhibition, % at 3 µM. 0.44% of 360,000 active;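 active = inhibition above the screen-wide average plus 3 SD, cut at about 13% in these data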;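 also: forskolin and galanin both at EC90 stimulate the cells; cAMP rise reported by CNG channel membrane potential dye signal; 0% = forskolin plus galanin with DMSO and 100% = forskolin alone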
Target sequence (O60755 1-299 limits assumed): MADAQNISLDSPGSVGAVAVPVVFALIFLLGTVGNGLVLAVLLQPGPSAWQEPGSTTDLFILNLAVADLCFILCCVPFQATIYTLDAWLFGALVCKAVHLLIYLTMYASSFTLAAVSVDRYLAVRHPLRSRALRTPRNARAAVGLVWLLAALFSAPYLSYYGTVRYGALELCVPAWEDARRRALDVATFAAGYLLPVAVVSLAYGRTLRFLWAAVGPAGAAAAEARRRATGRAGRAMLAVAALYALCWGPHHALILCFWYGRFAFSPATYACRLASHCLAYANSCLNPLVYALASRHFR
The depositor's hits bear a star; i = inactive; ? = inconclusive; · = no result shown; ! = not confirmed by another sample; [ ] = dose if it differs, or a comment.

SMILES	Gli-Sufu antag	Env fusion inh	aDG glyco up	NR2F2 inh	GalR3 antagonist
Cc1cc2cc(CN(Cc3ccco3)S(=O)(=O)c3c(C)ccc4nsnc34)c(=O)[nH]c2cc1C	0.0	77.3*	0.2	-10.6	-3.5
Cc1ccc(-c2ccc3c(c2)O[C@@H](CN(C)Cc2cccnc2)[C@H](C)CN([C@@H](C)CO)S3(=O)=O)cc1	·	24.1[16.7 µM]	·	·	·
C[C@H](CO)N1C[C@H](C)[C@@H](CN(C)S(=O)(=O)c2ccc(F)cc2)OCCCC[C@H](C)Oc2ccc(NS(=O)(=O)c3cccs3)cc2C1=O	·	-0.1[16.7 µM]	·	·	·
CO[C@H]1CN(C)C(=O)c2ccc(NC(=O)Nc3ccc(C(F)(F)F)cc3)cc2OC[C@H](C)NC[C@H]1C	·	-2.9[16.7 µM]	·	·	·
O=C(N[C@@H]1CC[C@H](CCn2cc(C3CCCCC3)nn2)O[C@H]1CO)c1cccnc1	·	20.1[16.7 µM]	·	·	·
Cc1ccc(N(C)S(=O)(=O)c2cccc(C(=O)N(C)Cc3cnn(-c4ccccc4)c3)c2)cc1	23.3	63.4*	0.6	-3.2	-5.0
C=CC(COC(C)=O)NS(=O)(=O)c1ccc(Br)cc1 (stereo not given)	·	-4.4[16.7 µM]	·	·	·
O=S(=O)(c1ccc2c(c1)OCCO2)N1CCC(c2nc3ccc(Cl)cc3[nH]2)CC1	12.9	55.2*	1.4	18.9	-4.8
N=c1n(CCN2CCCCC2)c2ccccc2n1CC(=O)c1ccc(Cl)c(Cl)c1	13.0	-7.0	5.4*	11.7	4.4
CCSc1ccc2nnc(-c3cccs3)n2n1	-13.2	-12.8	0.0	-9.6	-4.0
Cc1cccc(OCC(=O)Nc2ccc(S(=O)(=O)N3CCCC3)cc2)c1	-13.3	-17.3	0.5	19.5	-2.6
CC(C)n1c(SCC(=O)Nc2nc3c(s2)CCCC3)nc2c1c(=O)n(C)c(=O)n2C	10.6	87.5*	-0.1	29.0	-1.3
COc1ccc(S(=O)(=O)N(C)C[C@@H]2Oc3ccc(NC(=O)Nc4ccc5c(c4)OCO5)cc3C(=O)N([C@@H](C)CO)C[C@@H]2C)cc1	·	32.2[16.7 µM]	·	·	·
C[C@@H]1CN([C@@H](C)CO)S(=O)(=O)c2ccc(C#CC3CC3)cc2O[C@H]1CN(C)C(=O)c1cccnc1	·	16.4[16.7 µM]	·	·	·
Cc1cc(N)n2ncc(-c3ccc(F)cc3)c2n1	-89.5	i	0.1	-42.4	-5.5
Cc1ccc(OCc2cc(C(=O)N3CCCCCCC3)no2)cc1C	-12.9	-24.8	0.1	-8.7	-2.2
C[C@@H]1CN([C@H](C)CO)C(=O)c2cc(NC(=O)C3CCCCC3)ccc2O[C@H]1CN(C)Cc1ccncc1	·	27.7[16.7 µM]	·	·	·
S=C(Nc1ccc(Cl)cc1)c1nc2ccccc2[nH]1	-55.5	58.5*	0.0	-35.3	-2.5
COc1ccccc1-c1nc(SCC(=O)Nc2ccccc2F)n[nH]1	-9.4	69.6*	0.3	-8.7	-2.1
CCc1ccc(OCCNC(=O)c2ccccc2SCc2ccc(F)cc2)cc1	-5.3	57.6*	-0.1	-3.1	-0.4
COc1ccccc1CNC(=O)C[C@H]1C[C@@H]2c3cc(NS(=O)(=O)c4ccc(F)cc4)ccc3O[C@@H]2[C@@H](CO)O1	·	55.0*[16.7 µM]	·	·	·
Cc1oc(-c2ccccc2F)nc1CN1CCC(C(=O)NCCC2=CCCCC2)CC1	6.9	90.3*	0.1	12.1	-6.8
COc1ccccc1-n1cc([C@@H]2C[C@H]3CN(c4ccccc4)C(=O)[C@]34CCCN24)cn1	29.8	58.6*	1.3	7.0	-3.8
COc1cc(C2CC(c3cccs3)=NN2C(=O)CCl)ccc1OC(F)F (stereo not given)	12.9	18.7	-0.2	-6.2	-10.8
C[C@H](CO)N1C[C@H](C)[C@@H](CN(C)C(=O)N[C@H](C)c2ccccc2)OCc2ccccc2-c2c(n(C)c3ccccc23)C1=O	·	22.7[16.7 µM]	·	·	·
SMILES	Gli-Sufu antag	Env fusion inh	aDG glyco up	NR2F2 inh	GalR3 antagonist
S=C(NN=C1CCCCC1=NNC(=S)N1CCOCC1)N1CCOCC1	·	66.8*	·	3.0	-2.7
CCN1C(=NCCOC)N[C@@H](CCc2ccccc2)[C@H](C(=O)OC)[C@H]1C	10.3	9.7	0.0	10.1	-4.9
COc1ccc2c3c(n(C)c2c1)[C@@H](CO)N(C(=O)Nc1ccc(F)cc1)CC31CCN(Cc2cccc(F)c2)CC1	·	82.1*[16.7 µM]	·	·	·
O=S(=O)(c1ccccc1)c1cnn(-c2ccccc2)c1-c1ccc(F)cc1	4.3	?	0.0	2.6	-7.0
CCCCCc1ccc(OCCOCCn2c[n+](C)c3ccccc32)c(CCCCC)c1	87.3*	·	1.9	·	·
CC(C)Cn1c(SCC(=O)N2CCc3ccccc3C2)nc2cc(Cl)ccc2c1=O	7.6	·	0.2	-14.9	1.7
Cc1n[nH]c(=S)n1/N=C/c1ccccc1	-10.1	i	-0.2	3.9	1.1
CCCNC(=O)C[C@H]1C[C@H]2c3cc(NC(=O)CN(C)C)ccc3O[C@H]2[C@H](CO)O1	·	88.8*[16.7 µM]	·	·	·
CC1(C)C(=O)C2(CCCCC2)C(=O)OC1c1cccn1-c1ccc([N+](=O)[O-])cc1 (stereo not given)	8.1	72.1*	0.2	-7.5	-0.9
Cc1noc(C)c1S(=O)(=O)Nc1ccc2c(c1)C(=O)N([C@@H](C)CO)C[C@H](C)[C@H](CN(C)S(=O)(=O)c1ccc(F)cc1)OCCCC[C@H](C)O2	·	46.7[16.7 µM]	·	·	·
Cc1nn(Cc2c(F)c(F)c(F)c(F)c2F)c(C)c1NC(=O)c1c(-c2ccccc2)nn(-c2ccccc2)c1C	-3.8	95.1*	0.4	8.5	-3.9
CC(=O)N1c2ccc(S(=O)(=O)N3CCC(C(=O)Nc4ccccn4)CC3)cc2CC1C (stereo not given)	7.4	-5.7	0.1	15.5	-6.8
COc1ccc(NC(=O)C2=CC(c3cccs3)=NS(=O)(=O)N2C)cc1	0.2	88.7*	0.0	5.8	·
CCCN1C[C@@H](C)[C@H](OC)CN(C)C(=O)c2cc(NC(=O)Nc3ccccc3F)ccc2OC[C@H]1C	·	8.7[16.7 µM]	·	·	·
CCCNC(=O)N1CC2(C1)CN(C(=O)CC)[C@H](CO)c1[nH]c3cc(OC)ccc3c12	·	-9.2[16.7 µM]	·	·	·
COc1ccc(NC(=O)N(C)C[C@H]2Oc3ccc(NC(=O)C4CCCCC4)cc3CC(=O)N([C@H](C)CO)C[C@H]2C)cc1	·	-10.2[16.7 µM]	·	·	·
COc1ccc(NC(=O)Nc2ccc3c(c2)C(=O)N([C@@H](C)CO)C[C@H](C)[C@H](CN(C)S(=O)(=O)c2ccc(Cl)cc2)O3)cc1	·	65.9*[16.7 µM]	·	·	·
CC1CN(C(=O)c2cc(S(=O)(=O)N3CCCC3)ccc2Cl)CC(C)O1 (stereo not given)	8.5	2.3	-0.4	20.2	-2.9
CCc1ccccc1NC(=O)c1cccc(NC(=O)/C=C/c2ccco2)c1	33.9	7.5	0.4	-10.5	10.8
C[C@H](CO)N1C[C@H](C)[C@H](CN(C)Cc2ccc3c(c2)OCO3)Oc2c(NC(=O)C3CC3)cccc2C1=O	·	2.3[16.7 µM]	·	·	·
Cn1c(SCC(=O)N2CCN(c3ccccc3)CC2)nnc1-c1c[nH]c2ccccc12	-3.1	33.5	-0.2	32.3	·
COc1ccccc1S(=O)(=O)Cc1ccc(C(=O)N2CCN(c3cccc(Cl)c3)CC2)o1	11.9	98.0*	0.1	26.6	-6.9
